Results published in ChEMBL document CHEMBL4513135, “CO-ADD screening of IQOG CSIS (Spain) compounds”.
Measured potencies and affinities stand elsewhere.

How the values were obtained:
[1] = system: Klebsiella pneumoniae; settings: Concentration 32 ug.mL-1; ASSAY_TEST Inhibition of Bacterial Growth; detection method Absorption (OD600); MEDIA CAMHB; plate type 384well; NBS; CORNING #3640; time 18 hr
[2] = system: Candida albicans; settings: 32 ug/mL
[3] = system: Cryptococcus neoformans; settings: Concentration 32 ug.mL-1; ASSAY_TEST Inhibition of Fungal Growth; detection method Resazurin; Absorption (OD600-OD570); plate type 384well; NBS; CORNING #3640

Question: `COc1ccc2c(ccn2C)c1` was tested. Which Inhibition [1] did it give?
Answer: Its Inhibition is 14.15%.

Question: And the Inhibition [2]?
Answer: The Inhibition was 1.33%.

Question: And the Inhibition [3]?
Answer: The Inhibition was -1.95%.

Question: What does the source list for `Cc1ccc(C(O)SNNc2nc(C)nc3c2c(C)nn3-c2ccccc2)cc1` (stereo not given)?
Answer: Inhibition [1]: 11.05%; Inhibition [2]: -0.04%; Inhibition [3]: -5.24%

Question: Which results are given for `CCOC(=O)c1c(C)[nH]c(=O)c(C#N)c1-c1ccccc1`?
Answer: Inhibition [1]: 10.06%; Inhibition [2]: 2.08%; Inhibition [3]: -38.24%

Question: `C#CCNc1nc(N)c(C#N)cc1C#N` was tested. Which Inhibition [1] did it give?
Answer: Its Inhibition is 1.8%.

Question: What about the Inhibition [2] of the same molecule?
Answer: The Inhibition was 2.29%.

Question: And the Inhibition [3]?
Answer: Its Inhibition is -24.9%.

Question: For `N#Cc1cc(C#N)c(N2CCCCC2)nc1Cl`, which Inhibition [1] is on record?
Answer: The Inhibition was 12.8%.

Question: And the Inhibition [2]?
Answer: The Inhibition was 0.28%.

Question: And the Inhibition [3]?
Answer: Its Inhibition is -0.7%.

Question: For `CC1Cc2c(nc3c(c2N)CCCC3)NC1=O` (stereo not given), which Inhibition [1] is on record?
Answer: The Inhibition was 17.01%.

Question: And the Inhibition [2]?
Answer: The Inhibition was 1.73%.

Question: And the Inhibition [3]?
Answer: Its Inhibition is -61.31%.

Question: For `N#CC1(Br)C(=N)Oc2ccc3ccccc3c2C1c1cccc([N+](=O)[O-])c1` (stereo not given), which Inhibition [1] is on record?
Answer: The Inhibition was 16.38%.

Question: And the Inhibition [2]?
Answer: Its Inhibition is 11.2%.

Question: What about the Inhibition [3] of the same molecule?
Answer: Its Inhibition is -26.58%.

Question: How did the Inhibition [1] turn out when `COc1cccc(C2C(C#N)=C(N)Oc3c2ccc2ccccc32)c1` (stereo not given) was run?
Answer: Its Inhibition is 8.5%.

Question: And the Inhibition [2]?
Answer: Its Inhibition is 3.73%.

Question: What about the Inhibition [3] of the same molecule?
Answer: Its Inhibition is -38.21%.

Question: What does the source list for `Cl.N#Cc1c(N)nc(NCCO)c(C#N)c1-c1ccccc1`?
Answer: Inhibition [1]: 7.62%; Inhibition [2]: 1.4%; Inhibition [3]: -7.17%

Question: `NNC(=O)C1(NC(=O)c2ccccc2)CC1c1cccc(O)c1` (stereo not given) was tested. Which Inhibition [1] did it give?
Answer: Its Inhibition is 19.56%.

Question: What about the Inhibition [2] of the same molecule?
Answer: Its Inhibition is 0.45%.

Question: What about the Inhibition [3] of the same molecule?
Answer: Its Inhibition is -0.7%.

Question: With `N#Cc1c(N)nc(N2CCCCC2)c(C#N)c1-c1ccccc1` as the molecule, how does the Inhibition [1] read?
Answer: The Inhibition was 2.6%.

Question: And the Inhibition [2]?
Answer: The Inhibition was 1.97%.

Question: What about the Inhibition [3] of the same molecule?
Answer: The Inhibition was -31.47%.

Question: With `N#CC1(Br)C(=NBr)Oc2c(ccc3ccccc23)C1c1cccc([N+](=O)[O-])c1` (stereo not given) as the molecule, how does the Inhibition [1] read?
Answer: Its Inhibition is 24.92%.

Question: And the Inhibition [2]?
Answer: Its Inhibition is 10.2%.

Question: What about the Inhibition [3] of the same molecule?
Answer: The Inhibition was -69.53%.

Question: What does the source list for `N#Cc1cc(C#N)c(Cl)nc1N`?
Answer: Inhibition [1]: -13.03%; Inhibition [2]: 2.15%; Inhibition [3]: -5.53%

Question: With `CSC1=NC(=Cc2cn(C)c3ccccc23)C(=O)N1C` as the molecule, how does the Inhibition [1] read?
Answer: Its Inhibition is -7.62%.

Question: What about the Inhibition [2] of the same molecule?
Answer: Its Inhibition is 1.89%.

Question: And the Inhibition [3]?
Answer: Its Inhibition is -7.7%.

Question: What does the source list for `CCOC(=O)c1c(C)nc2nc3c(c(N)c2c1-c1ccc(Cl)cc1)CCCCC3`?
Answer: Inhibition [1]: 1.2%; Inhibition [2]: -0.36%; Inhibition [3]: -57.83%

Question: For `COc1cc(C=NNC(=O)Cc2c[nH]c3ccccc23)ccc1O`, which Inhibition [1] is on record?
Answer: The Inhibition was -2.6%.

Question: And the Inhibition [2]?
Answer: Its Inhibition is 0.74%.

Question: What about the Inhibition [3] of the same molecule?
Answer: Its Inhibition is -1.83%.

Question: How did the Inhibition [1] turn out when `C#CCNc1nc(NC2CCN(Cc3ccccc3)CC2)c(C#N)cc1C#N.Cl` was run?
Answer: Its Inhibition is -9.27%.

Question: What about the Inhibition [2] of the same molecule?
Answer: The Inhibition was 1.54%.

Question: And the Inhibition [3]?
Answer: Its Inhibition is -92.81%.

Question: For `O=C1SC(SCc2ccccc2)=NC1=Cc1ccccc1`, which Inhibition [1] is on record?
Answer: The Inhibition was 8.07%.

Question: What about the Inhibition [2] of the same molecule?
Answer: The Inhibition was 1.92%.

Question: What about the Inhibition [3] of the same molecule?
Answer: The Inhibition was -3.98%.

Question: With `CCOC(=O)/C(C#N)=C\c1ccc(C)cc1` as the molecule, how does the Inhibition [1] read?
Answer: The Inhibition was 18.72%.

Question: What about the Inhibition [2] of the same molecule?
Answer: Its Inhibition is 1.42%.

Question: And the Inhibition [3]?
Answer: Its Inhibition is -4.89%.

Question: How did the Inhibition [1] turn out when `O=C(O)c1c[nH]c2ccccc12` was run?
Answer: The Inhibition was -9.13%.

Question: And the Inhibition [2]?
Answer: Its Inhibition is 6.48%.

Question: And the Inhibition [3]?
Answer: Its Inhibition is -9.05%.

Question: With `Cc1ccc2nc(Cl)c(/C=N/N)cc2c1` as the molecule, how does the Inhibition [1] read?
Answer: Its Inhibition is 10.01%.

Question: And the Inhibition [2]?
Answer: Its Inhibition is 15.7%.

Question: And the Inhibition [3]?
Answer: Its Inhibition is -3.85%.

Question: With `COc1ccccc1C1c2c(ccc3ccccc23)OC(=N)C1(Br)C#N` (stereo not given) as the molecule, how does the Inhibition [1] read?
Answer: The Inhibition was 13.77%.

Question: And the Inhibition [2]?
Answer: Its Inhibition is 5.01%.

Question: What about the Inhibition [3] of the same molecule?
Answer: Its Inhibition is -63.67%.

Question: Which results are given for `C#CCNc1[nH]c2ccc(O)cc2c1C#N`?
Answer: Inhibition [1]: 14.34%; Inhibition [2]: 1.86%; Inhibition [3]: -54.9%

Question: What does the source list for `C1CNCCNCCNCCNC1`?
Answer: Inhibition [1]: 5.58%; Inhibition [2]: 4.25%; Inhibition [3]: -3.46%

Question: Which results are given for `O=C(N/N=C/c1ccc(Cl)cc1)c1cc2ccccc2[nH]1`?
Answer: Inhibition [1]: -19.43%; Inhibition [2]: 3.28%; Inhibition [3]: -0.9%

Question: For `CCOC(=O)C1=C(C)OC(N)=C(C#N)C1c1ccccc1OC` (stereo not given), which Inhibition [1] is on record?
Answer: Its Inhibition is 15.52%.

Question: And the Inhibition [2]?
Answer: Its Inhibition is 23.3%.

Question: What about the Inhibition [3] of the same molecule?
Answer: Its Inhibition is -0.68%.

Question: Which results are given for `C=C1CNc2c(C#N)c(-c3ccccc3)c(C#N)c(=N)n21`?
Answer: Inhibition [1]: 0.65%; Inhibition [2]: 3.22%; Inhibition [3]: -41.17%

Question: Which Inhibition [1] does the source give for `C#CCN(C)Cc1cc2cc(OCOc3ccc4c(c3)cc(CN(C)CC#C)n4C)ccc2n1C` here?
Answer: The Inhibition was 2.59%.

Question: What about the Inhibition [2] of the same molecule?
Answer: The Inhibition was -0.1%.

Question: What about the Inhibition [3] of the same molecule?
Answer: The Inhibition was -41.21%.

Question: With `CN(C)c1nc2nc3c(c(N)c2c(-c2ccccc2)c1C#N)CCCC3` as the molecule, how does the Inhibition [1] read?
Answer: The Inhibition was 5.15%.

Question: And the Inhibition [2]?
Answer: Its Inhibition is 1.47%.

Question: What about the Inhibition [3] of the same molecule?
Answer: Its Inhibition is -62.72%.

Question: For `CCOc1nc(N)c(C#N)cc1C#N`, which Inhibition [1] is on record?
Answer: The Inhibition was 12.55%.

Question: And the Inhibition [2]?
Answer: The Inhibition was 44.3%.

Question: What about the Inhibition [3] of the same molecule?
Answer: The Inhibition was -83.12%.

Question: `N#CC1(Br)C(=NBr)Oc2c(ccc3ccccc23)C1c1ccccc1[N+](=O)[O-]` (stereo not given) was tested. Which Inhibition [1] did it give?
Answer: Its Inhibition is 24.4%.

Question: What about the Inhibition [2] of the same molecule?
Answer: Its Inhibition is 25%.

Question: What about the Inhibition [3] of the same molecule?
Answer: The Inhibition was -80.63%.

Question: Which results are given for `C#CCN(C)Cc1cc2cc(OC)ccc2n1C`?
Answer: Inhibition [1]: 12.36%; Inhibition [2]: 5.35%; Inhibition [3]: -77.43%

Question: With `NOC(=O)C1CCN(Cc2ccccc2)CC1` as the molecule, how does the Inhibition [1] read?
Answer: Its Inhibition is 4.34%.

Question: What about the Inhibition [2] of the same molecule?
Answer: Its Inhibition is 1.62%.

Question: And the Inhibition [3]?
Answer: Its Inhibition is -5.93%.

Question: For `O=C(N/N=C/c1c[nH]c2ccccc12)c1ccco1`, which Inhibition [1] is on record?
Answer: Its Inhibition is 12.93%.

Question: And the Inhibition [2]?
Answer: The Inhibition was 1.93%.

Question: What about the Inhibition [3] of the same molecule?
Answer: The Inhibition was -1.51%.

Question: With `CNCc1cc2cc(OCc3ccccc3)ccc2n1C.Cl` as the molecule, how does the Inhibition [1] read?
Answer: The Inhibition was 14.91%.

Question: What about the Inhibition [2] of the same molecule?
Answer: Its Inhibition is -0.02%.

Question: What about the Inhibition [3] of the same molecule?
Answer: The Inhibition was 0.75%.

Question: What does the source list for `N#Cc1cc(C#N)c(NCCC2CCN(Cc3ccccc3)CC2)nc1N`?
Answer: Inhibition [1]: 15.31%; Inhibition [2]: 0.11%; Inhibition [3]: -88.16%

Question: `CSC1=NC2(CC2c2ccccc2)C(=O)N1C` (stereo not given) was tested. Which Inhibition [1] did it give?
Answer: Its Inhibition is -3.2%.

Question: What about the Inhibition [2] of the same molecule?
Answer: Its Inhibition is 0.11%.

Question: What about the Inhibition [3] of the same molecule?
Answer: The Inhibition was -5.95%.

Question: For `CCOC(=O)C1=C(C)OC(N)=C(C#N)C1c1ccccc1` (stereo not given), which Inhibition [1] is on record?
Answer: The Inhibition was 11.23%.

Question: What about the Inhibition [2] of the same molecule?
Answer: Its Inhibition is 6.07%.

Question: What about the Inhibition [3] of the same molecule?
Answer: The Inhibition was -42.71%.

Question: Which results are given for `COc1ccc(C2c3c(ccc4ccccc34)OC(=N)C2(Br)C#N)cc1` (stereo not given)?
Answer: Inhibition [1]: 10.22%; Inhibition [2]: 17.9%; Inhibition [3]: -84.01%

Question: Which Inhibition [1] does the source give for `CCOC(=O)C1=C(C)OC(N)=C(C#N)C1c1ccc(OC)c(OC)c1` (stereo not given) here?
Answer: Its Inhibition is 9.11%.

Question: And the Inhibition [2]?
Answer: The Inhibition was 3.32%.

Question: And the Inhibition [3]?
Answer: Its Inhibition is -51.05%.

Question: `O=c1oc2cc(O)ccc2cc1-c1ccccc1` was tested. Which Inhibition [1] did it give?
Answer: The Inhibition was 3.33%.

Question: And the Inhibition [2]?
Answer: The Inhibition was -0.21%.

Question: What about the Inhibition [3] of the same molecule?
Answer: Its Inhibition is -4.62%.

Question: With `CCOC(=O)/C(=C\c1ccccc1)C(=O)c1ccccc1` as the molecule, how does the Inhibition [1] read?
Answer: Its Inhibition is -3.55%.

Question: And the Inhibition [2]?
Answer: The Inhibition was 3.73%.

Question: And the Inhibition [3]?
Answer: Its Inhibition is -2.93%.

Question: How did the Inhibition [1] turn out when `CN(C)c1nc(N)c(C#N)cc1C#N` was run?
Answer: The Inhibition was 27.85%.

Question: And the Inhibition [2]?
Answer: The Inhibition was 0.31%.

Question: And the Inhibition [3]?
Answer: The Inhibition was -5.23%.

Question: For `O=C(N/N=C/c1cccc(Cl)c1)c1cc2ccccc2[nH]1`, which Inhibition [1] is on record?
Answer: Its Inhibition is -14.42%.

Question: What about the Inhibition [2] of the same molecule?
Answer: Its Inhibition is -0.35%.

Question: What about the Inhibition [3] of the same molecule?
Answer: Its Inhibition is -2.87%.

Question: How did the Inhibition [1] turn out when `COc1ccc2c(c1)cc(CN)n2C` was run?
Answer: The Inhibition was 13.36%.

Question: And the Inhibition [2]?
Answer: The Inhibition was 2.3%.

Question: And the Inhibition [3]?
Answer: Its Inhibition is -4.4%.
